Screening results from PubChem.
Hits are enriched below; roughly 3.4% of the tested compounds scored in any of these assays.
esBAF inh: Bmi1 luciferase reporter increase in mESCs, primary screen, esBAF inhibitor project, mouse ES cells, Bmi1 luciferase knock-in, single point | actives 2% (n = 350,000) | 24 h; 100% = twice the neutral-well signal | AID 602393, 2012 | reporter increase, % at 12.5 µM; in the data active means activation above about 40%; inconclusive means no clear call, values can overlap the other calls;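 further: a rise in the Bmi1 reporter signal indicates esBAF inhibition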
MITF TRPM1 HTS: activators of MITF-driven TRPM1 promoter reporter, primary screen, cell-based, SK-MEL-5, luciferase, single point; SK-MEL-5 TRPM1-promoter luciferase, 24 h; % of positive control, neutral wells = 0; activation, % at 12.5 µM; actives 0.75% (n = 300,000); AID 588334, 2011;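 active means mean activation of at least 80% with every replicate also reaching 80%; inconclusive means mean reaches 80% but some replicate falls short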
Wnt bcat act: Wnt/beta-catenin pathway activators, primary screen, cell-based, plate reader, single point; Wnt/beta-catenin reporter cell assay, activator; AID 743398, 2014; actives 1.2% (n = 300,000); activation, % at 9.35 µM; in the data active means activation above about 30%, passing the limit was not always enough; inconclusive means no clear call, values can overlap the other calls
miR122 inh: miR-122 Renilla sensor signal increase in Huh7, primary screen, miR-122 inhibitor project, cell-based, single point, plate reader | actives 0.3% (n = 340,000) | Huh7 miR-122 Renilla luciferase sensor, 48 h; neutral wells = 0, positive control = 100 | activation (reporter increase), % at 12.5 µM;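 active means mean replicate activation score at least 90 and every replicate individually at or above 90; inconclusive means only one of the two criteria met; inactive means neither criterion met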;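 further: higher luciferase means less miR-122 activity so hits act as miR-122 inhibitors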
Env fusion inh: inhibitors of HIV-1 Env-driven cell-cell fusion, primary screen, HeLa-JRFL effector, CEM21 target cells, luciferase. inhibition, % at 12.3 µM. actives 1.1% (n = 360,000);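 active means mean replicate inhibition score of at least 50 and every replicate individually at or above 50; inconclusive means only one of the two criteria met; inactive means mean below 50 and not all replicates reaching 50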
Numbers stand for hits; . = inactive; ? = inconclusive; / = no result given; [ ] = dose if it differs, or a comment.

SMILES	esBAF inh	MITF TRPM1 HTS	Wnt bcat act	miR122 inh	Env fusion inh
O=C(Nc1ccc(OC(F)(F)F)cc1)c1cnc2n(c1=O)CCS2	47.8	.	.	.	.
COc1cc2ccccc2cc1C(=O)Nc1ccc(Cl)cn1	67	.	.	.	.
Cc1cc(C)c(O)c(-c2cc(C(=O)Nc3cccnc3)[nH]n2)c1	/	.	.	/	.
Cc1ccc(S(=O)(=O)Nc2ccc3c(c2)CC(=O)N([C@@H](C)CO)C[C@@H](C)[C@H](CN(C)C(=O)Nc2ccc(F)cc2)O3)cc1	.	/	/	.	/
CO[C@H]1CN(C)C(=O)c2cc(NS(=O)(=O)c3cccc(F)c3)ccc2OC[C@H](C)NC[C@H]1C	.	/	/	/	.
C[C@@H]1CN([C@H](C)CO)C(=O)c2cc(-c3ccccc3F)cnc2O[C@@H]1CN(C)C(=O)CN(C)C	.	/	/	.	.
CCC1CCCCN1C(=O)COC(=O)c1n[nH]c2ccccc12 (centres undefined)	.	.	.	.	/
COc1ccc(C(=O)NCCC2=CCCCC2)cc1OC	49.9	/	/	.	/
Cc1cc2nc(-c3ccc(SCC(=O)Nc4ccc(S(=O)(=O)N5CCCC5)cc4)nc3)[nH]c2cc1C	/	.	47.5	.	.
COc1cccc(C(=O)NCC(=O)N/N=C/c2ccc(OC(=O)c3cccs3)c(OC)c2)c1	/	.	.	.	/
CCCCNc1cccc2c1S(=O)(=O)N(CCCC)CC(COCc1ccccc1)O2 (centres undefined)	.	.	.	.	61.1
CN(CCC#N)C(=O)c1cc2c(s1)-c1ccccc1SC2	53.3	86.3	.	.	.
CO[C@H]1CN(C)C(=O)c2ccc(NS(C)(=O)=O)cc2OC[C@H](C)N(CCC(F)(F)F)C[C@H]1C	.	/	/	/	.
COCC(=O)Nc1ccc2c(c1)OC[C@H](C)N(Cc1cc(F)ccc1F)C[C@@H](C)[C@H](OC)CN(C)C2=O	.	/	/	/	/
CC(=O)c1cccc(Nc2ccc(-c3ccccc3F)nn2)c1	/	.	.	/	.
COc1ccc(S(=O)(=O)Nc2cccc3c2O[C@H](CN(C)Cc2ccc(Cl)c(Cl)c2)[C@H](C)CN([C@@H](C)CO)C3=O)cc1	.	/	/	.	?
CNC[C@H]1Oc2ccc(NC(=O)CCCN(C)C)cc2C(=O)N([C@H](C)CO)C[C@@H]1C	.	/	/	.	.
Cn1c(SCC(=O)N2CCN(c3ccccc3)CC2)nnc1-c1c[nH]c2ccccc12	.	/	.	.	.
Fc1ccccc1-c1nc(-c2ccncc2)no1	?	/	55	.	.
Cc1cccc(NCc2nc3ccccc3n2C)c1	61	.	/	/	/
CCN(C[C@H]1N[C@@](C)(C(=O)OC)[C@H]2C(=O)N(Cc3ccccc3)C(=O)[C@@H]12)C(=O)c1ccc(C(C)(C)C)cc1	.	.	.	/	69
Cc1ccc(S(=O)(=O)CC(=O)c2ccccc2)cc1	/	.	/	.	/
CCN1CCN(c2cc3c(nn2)Oc2ccccc2N3C)CC1	/	82.2	/	/	.
NC(=O)[C@H]1[C@@H]2C(=O)O[C@@H](c3ccccc3)[C@@H](c3ccccc3)N2[C@@H](c2ccc(OCCO)cc2)[C@]12C(=O)Nc1ccc(C#CC3(O)CCCCCC3)cc12	/	/	/	/	.
Cc1noc(C)c1C(=O)Nc1nc2ccc(F)cc2s1	52	.	59	.	/
SMILES	esBAF inh	MITF TRPM1 HTS	Wnt bcat act	miR122 inh	Env fusion inh
COc1ccc2c(c1)c(/C=N/Nc1nc3ccccc3[nH]1)c(C)n2C	/	/	57	.	.
O=C(C[C@@H]1CC[C@@H]2[C@H](COC[C@H](O)CN2Cc2ccc(C(F)(F)F)cc2)O1)NCCc1ccccc1	.	/	/	.	/
Cc1cc(NC(=O)c2ccc3[nH]c(C)c(C)c3c2)ccn1	.	.	.	.	.
Cc1cccc(N(CC(O)CON=C2c3ccccc3-c3ccccc32)S(C)(=O)=O)c1 (centres undefined)	.	.	/	.	65
COC(=O)[C@@]1(Cc2ccccc2)[C@H]2C(=O)N(Cc3ccccc3)C(=O)[C@H]2[C@H]2CN=C(SCc3ccccc3)N21	.	.	.	.	76
Cc1ccc(C(C)(C)NC(=O)C2CCC(=O)N(CCCN3CCOCC3)C2)cc1 (centres undefined)	.	.	.	.	.
O=C(Nc1ccc2c(c1)Cc1ccccc1-2)c1ccc(Br)o1	51	.	.	.	/
COCC(=O)N(C)C[C@@H]1Oc2cc(C#CCC(C)C)ccc2S(=O)(=O)N([C@H](C)CO)C[C@H]1C	.	/	/	.	.
CC1CN(C(=S)SCCN2Cc3ccccc3C2=O)CC(C)O1 (centres undefined)	/	.	.	/	/
CC(=O)Nc1ccc2oc(-c3ccccc3)nc2c1	/	.	64	.	.
CC1CCc2c(sc(NC(=O)c3noc4c3CCCC4)c2C(N)=O)C1 (centres undefined)	/	141	.	/	.
CCC(=O)Nc1ccc2c(c1)C(=O)N(C)C[C@H](OC)[C@@H](C)CN(Cc1ccccc1F)[C@@H](C)CO2	.	/	/	/	/
Cn1cnc2cc(NC(=O)c3ccc(Cl)cc3)ccc21	54	.	.	.	.
CO[C@H]1CN(C)C(=O)c2cc(NS(=O)(=O)c3cn(C)cn3)ccc2OC[C@@H](C)N(Cc2cccc(F)c2)C[C@H]1C	.	/	/	/	/
O=C(CC(F)(F)F)N1C[C@H]2[C@@H](c3ccccc31)[C@@H](CO)N2C(=O)Cc1cccnc1	.	/	/	.	/
CC(C)NC(=O)Nc1ccc2c(c1)C(=O)N([C@H](C)CO)C[C@@H](C)[C@H](CN(C)Cc1ccc(C(F)(F)F)cc1)OCCCC[C@@H](C)O2	.	/	/	.	75[16.7 µM]
CCCc1cc(=O)n2[nH]c(-c3ccc(Br)cc3)cc2n1	48.4	.	/	.	/
COc1ccc(CNC(=O)COC(=O)c2c(NC(C)=O)sc(C)c2C)cc1OC	.	/	46	.	.
O=c1c(-c2cnn(-c3ccccc3)c2)coc2cc(O)ccc12	105	.	/	.	/
Brc1ccc(/C=N/Nc2nc3ccccc3o2)cc1	?	99	47	/	.
Cc1nn(-c2ccc(F)cc2)c2nc(N)c(C#N)c(-c3ccc(O)c(O)c3)c12	.	.	.	.	.
O=C(CNC1CCCCCC1)Nc1ccccc1N1CCCCC1	.	.	/	.	?
O=C(CN1CCOCC1)N1CC[C@@H]2[C@H]1c1cc(-c3ccccc3)ccc1N[C@@H]2CO	.	/	/	.	/
O=c1sc(Nc2ccccc2)nc2ccsc12	81.7	.	/	.	.
COc1ccc(-c2ccc3ccccc3n2)cc1	/	.	.	/	.
O=S(=O)(NCCc1ccc(F)cc1)c1cc(C(F)(F)F)ccc1Br	.	.	.	126.9	.
O=C(CCN1CCCCC1)NCC[C@H]1CC[C@H](NC(=O)Nc2ccc(Cl)cc2)[C@@H](CO)O1	.	/	/	/	.
